# Several values for one entry are separate records, joined by “and”; a condition that tells them apart may be missing. Equal entries are not always repeated. Results filed as inconclusive are left out. For some assays here: Measured potencies and affinities stand elsewhere. Activity calls are given as the source filed them. Unless noted, how the calls were made is not given here.
# Key:
# [1] = Ebola virus entry assay, green fluorescence channel
# [2] = Ebola virus entry assay, blue channel fluorescence
# [3] = Ebola virus entry assay, green channel fluorescence
# [4] = Ebola virus entry assay, blue channel (ratio component)
# [5] = Ebola virus entry assay, ratio channel
# [6] = Ebola virus entry assay, reporter ratio channel; AC50: Channel type: primary unless noted; outcome: Channel type: primary unless noted
# [7] = qHTS assay for measurement of the activity of small molecule inhibitors on Zika virus induced Caspase-3 activity in human iPSC derived neural progenitor cells (hNPCs) (AID 1224857; active means well fitted inhibition curve with a large enough effect; further: nearly all actives have a fitted effect of over 65% in size; further: potency means the concentration at half of the fitted maximal effect); settings: hNPCs ZIKV-induced caspase-3/7, Caspase-Glo luminescence, 6 h; series mostly up to 45.7 µM
# Outline: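 Caspase-3/7 induction by a 6-hour ZIKV infection was quantified with a luminescent Caspase-Glo 3/7 reagent incubated 30 minutes at room temperature. Compounds were preincubated with hNPCs for 1 hour; inhibition was calculated against uninfected and infected control wells.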
# [8] = qHTS assay for measurement of the activity of small molecule inhibitors on Zika virus induced Caspase-3 activity in human astrocytoma cells (AID 1224859; active means well fitted inhibition curve with a large enough effect;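 further: plate controls were ZIKV-infected untreated cells for no effect and uninfected cells for full effect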); settings: SNB-19 ZIKV-induced caspase-3/7, luminescence, 6 h; series mostly up to 45.7 µM
# Outline: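 In SNB-19 cells plated at 250 cells/well and grown 16-20 h, compounds were applied 1 h before ZIKV (2 FFU/cell). Six hours later caspase-3/7 luminescence was recorded.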
# [9] = Immunotoxin (HA22) sensitization/mitigation study. Vehicle arm (PBS) (AID 1159510); settings: cancer cells viability with PBS vehicle (HA22 study); series mostly up to 46.1 µM; further: potency means the concentration at half of the fitted maximal effect
# [10] = Immunotoxin (SS1P) sensitization/mitigation study. Vehicle arm (DMEM) (AID 1159513); settings: cell viability with vehicle (DMEM); series mostly up to 46.1 µM; further: potency means the concentration at half of the fitted maximal effect
# [11] = High-throughput drug toxicity screening in the BPDCN cell line Gen2.2 (AID 1224824); settings: Gen2.2 BPDCN cells; at 45.8 µM (top of the series);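 further: cells exposed to compounds for 48 h before reading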
# Outline: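 CellTiter-Glo luminescence read after 48 h compound exposure at 37 C defines viability; percent activity set with DMSO as 100% and bortezomib (9.2 uM final) as 0%. 500 exponentially growing cells per well, RPMI plus 10% FBS.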
# [12] = High-throughput drug toxicity screening in the BPDCN cell line Cal-1 (AID 1224825); settings: Cal-1 BPDCN cell viability, qHTS; at 45.8 µM (top of the series)
# Outline: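 Cal-1 cells, 500 per well in phenol-red-free RPMI with 10% FBS, exposed to compounds for 48 hours at 37C, 5% CO2. Viability read by CellTiter-Glo luminescence; percent activity normalized to DMSO (100%) and 9.2 uM bortezomib final (0%).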
# [13] = qHTS Screen of the MIPE 4.0 Collection Against Ewings Sarcoma (TC32) (AID 1259256; active means well fitted inhibition curve with a large enough effect; further: nearly all actives have a fitted effect of over 45% in size; further: potency means the concentration at half of the fitted maximal effect); settings: TC32 Ewing sarcoma viability, CellTiter-Glo, 48 h; series mostly up to 45.8 µM
# Outline: (§1)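 Dose series incubated 48 h with cells in RPMI plus 5% FBS, glutamine and penicillin/streptomycin; cell viability then quantified via CellTiter-Glo.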
# [14] = qHTS Screen of the MIPE 4.0 Collection Against Ewings Sarcoma (RDES) (AID 1259252; active means well fitted inhibition curve with a large enough effect; further: nearly all actives have a fitted effect of over 35% in size; further: potency means the concentration at half of the fitted maximal effect); settings: RD-ES Ewing sarcoma viability, CellTiter-Glo, 48 h; series mostly up to 45.8 µM
# Outline: as §1
# Wherever efficacy is given: 0% is about no effect.
structure (smiles),measurement,setting,value
O=c1c(O)c(-c2ccc(O)c(O)c2)oc2cc(O)cc(O)c12,efficacy,[1],-18.8% (inactive)
same,outcome,[2],inactive
same,outcome,[3],inactive
same,outcome,[4],inactive
Cc1ccc2c(c1)C1CN(C)CCC1N2 (centres undefined),efficacy,[1],62.7% (inactive)
same,AC50,[2],17.8 µM (active)
same,AC50,[5],10 µM (active)
same,AC50,[6],10 µM (active)
same,Potency,[7],inactive
same,outcome,[8],inactive
C[C@H]1O[C@@H](O[C@H]2[C@@H](O)C[C@H](O[C@H]3[C@@H](O)C[C@H](O[C@H]4CC[C@@]5(C)[C@H](CC[C@@H]6[C@@H]5CC[C@]5(C)[C@@H](C7=CC(=O)OC7)CC[C@]65O)C4)O[C@@H]3C)O[C@@H]2C)C[C@H](O)[C@@H]1O,efficacy,[1],-46.6% (inactive)
same,AC50,[2],1.41 µM (active)
same,AC50,[5],0.708 µM (active)
same,AC50,[6],0.708 µM (active)
same,Potency,[7],inactive
same,outcome,[8],inactive
COC[C@H]1OC(=O)c2coc3c2[C@@]1(C)C1=C(C3=O)C2CCC(=O)[C@@]2(C)C[C@H]1OC(C)=O (some centres undefined),Potency,[9],5.9 µM (active)
same,Potency,[10],16.6 µM (active)
same,Potency,[7],inactive
same,outcome,[8],inactive
CN1C[C@H](CNC(=O)OCc2ccccc2)C[C@@H]2c3cccc4c3c(cn4C)C[C@H]21,efficacy,[1],74.4% (inactive)
same,AC50,[2],6.31 µM (active)
same,AC50,[5],3.98 µM (active)
same,AC50,[6],3.98 µM (active)
same,outcome,[8],inactive
CC(CCc1ccccc1)NC(C)C(O)c1ccc(O)cc1 (centres undefined),efficacy,[1],36.4% (inactive)
same,AC50,[2],35.5 µM (active)
same,AC50,[5],35.5 µM (active)
same,AC50,[6],35.5 µM (active)
same,outcome,[8],inactive
Fc1ccc(C(OCCN2CCN(CCCc3ccccc3)CC2)c2ccc(F)cc2)cc1,efficacy,[1],-187% (inactive)
same,AC50,[2],3.98 µM (active)
same,AC50,[5],2.82 µM (active)
same,AC50,[6],2.82 µM (active)
same,"cell viability, % of control (lower = more cytotoxic)",[11],57.3%
same,viability (% of control),[12],3.89%
same,Potency,[7],inactive
same,outcome,[8],inactive
same,Potency,[13],26.4 µM (active)
Clc1ccc(COC(Cn2ccnc2)c2ccc(Cl)cc2Cl)cc1 (centres undefined),efficacy,[1],-214% (inactive)
same,AC50,[2],10 µM (active)
same,AC50,[5],3.55 µM (active)
same,AC50,[6],3.55 µM (active)
same,outcome,[8],inactive
CCn1cc(C(=O)O)c(=O)c2ccc(C)nc21,efficacy,[1],67.7% (inactive)
same,outcome,[2],inactive
same,outcome,[5],inactive
same,outcome,[6],inactive
same,Potency,[7],inactive
C[C@@H]1[C@@H](C(=O)C[C@H]2O[C@@H]3O[C@]4(C)CC[C@@H]5[C@H](C)CC[C@@H]([C@H]2C)[C@@]35OO4)O[C@@H]2O[C@]3(C)CC[C@H]4[C@H](C)CC[C@@H]1[C@@]24OO3,Potency,[9],0.0264 µM (active)
same,Potency,[10],0.209 µM (active)
same,"cell viability, % of control (lower = more cytotoxic)",[11],9%
same,viability (% of control),[12],7.82%
same,Potency,[7],inactive
same,outcome,[8],inactive
same,Potency,[14],3.72 µM (active)
same,Potency,[13],20.9 µM (active)
C=C(C)[C@H]1Cc2c(ccc3c2O[C@@H]2COc4cc(OC)c(OC)cc4[C@@H]2C3=O)O1,efficacy,[1],120% (inactive)
same,AC50,[2],10 µM (active)
same,AC50,[5],8.91 µM (active)
same,AC50,[6],8.91 µM (active)
same,"cell viability, % of control (lower = more cytotoxic)",[11],45.8%
same,viability (% of control),[12],11.5%
same,Potency,[7],inactive
same,outcome,[8],inactive
same,Potency,[14],2.09 µM (active)
same,Potency,[13],0.743 µM (active)
Cc1cc(SCc2sc(-c3ccc(C(F)(F)F)c(F)c3)nc2C)ccc1OCC(=O)O,"cell viability, % of control (lower = more cytotoxic)",[11],144%
same,viability (% of control),[12],109%
Oc1cc(Cl)ccc1Oc1ccc(Cl)cc1Cl,efficacy,[1],-133% (inactive)
same,AC50,[2],15.8 µM (active)
same,AC50,[5],7.08 µM (active) and 14.1 µM (active)
same,AC50,[6],7.08 µM (active) and 14.1 µM (active)
same,outcome,[8],inactive
CN(C)CCN(C)CCc1ccc(Cl)c(Cl)c1,Potency,[9],18.7 µM (active)
same,Potency,[10],inactive
same,"cell viability, % of control (lower = more cytotoxic)",[11],137%
same,viability (% of control),[12],92.7%
same,Potency,[7],inactive
same,outcome,[8],inactive
same,Potency,[14],inactive
same,Potency,[13],inactive
Oc1ccc(Cl)cc1Cc1ccccc1,efficacy,[1],-105% (inactive)
same,AC50,[2],20 µM (active)
same,AC50,[5],10 µM (active) and 14.1 µM (active)
same,AC50,[6],10 µM (active) and 14.1 µM (active)
same,Potency,[7],inactive
same,outcome,[8],inactive
CC1=C(/C=C/C(C)=C/C=C/C(C)=C/C(=O)Nc2ccc(O)cc2)C(C)(C)CCC1,efficacy,[1],-119% (inactive)
same,AC50,[2],39.8 µM (active)
same,outcome,[5],inactive
same,AC50,[6],39.8 µM (active)
same,Potency,[9],1.87 µM (active)
same,Potency,[10],23.5 µM (active)
CC1=C2C[C@@H]3[C@@H](CC=C4C[C@@H](O)CC[C@@]43C)[C@@H]2CC[C@]12O[C@H]1C[C@H](C)CN[C@H]1[C@H]2C,Potency,[9],23.5 µM (active)
same,Potency,[10],20.9 µM (active)
same,"cell viability, % of control (lower = more cytotoxic)",[11],107%
same,viability (% of control),[12],116%
same,Potency,[7],inactive
same,outcome,[8],inactive
same,Potency,[14],inactive
C#CCOC(C(=O)OCCN(C)C)(c1ccccc1)c1ccccc1,efficacy,[1],46% (inactive)
same,AC50,[2],12.6 µM (active)
same,AC50,[5],14.1 µM (active)
same,AC50,[6],14.1 µM (active)
same,Potency,[7],inactive
same,outcome,[8],inactive
C=CC(=O)Nc1cc2c(Nc3ccc(F)c(Cl)c3)ncnc2cc1OCCCN1CCOCC1,efficacy,[1],99.2% (inactive)
same,AC50,[2],3.16 µM (active)
same,AC50,[5],2.82 µM (active)
same,AC50,[6],2.82 µM (active)
same,Potency,[9],18.7 µM (active)
same,Potency,[10],26.4 µM (active)
COC1(CS(=O)c2ccccc2)CCN(CCc2c[nH]c3ccc(F)cc23)CC1 (centres undefined),Potency,[10],inactive
same,"cell viability, % of control (lower = more cytotoxic)",[11],66.1%
same,viability (% of control),[12],80.6%
same,Potency,[7],20.9 µM (active)
same,outcome,[8],inactive
COc1ccc(C(=O)c2c(C)n(CCN3CCOCC3)c3ccccc23)cc1,efficacy,[1],-40.9% (inactive)
same,AC50,[2],39.8 µM (active)
same,outcome,[5],inactive
same,AC50,[6],35.5 µM (active)
same,Potency,[9],20.9 µM (active)
same,"cell viability, % of control (lower = more cytotoxic)",[11],100%
same,viability (% of control),[12],101%
same,Potency,[7],inactive
same,outcome,[8],inactive
same,Potency,[14],inactive
same,Potency,[13],inactive
O=c1[nH]c2ccccc2n1CCCN1CCC(n2c(=O)[nH]c3cc(Cl)ccc32)CC1,efficacy,[1],125% (inactive)
same,AC50,[2],39.8 µM (active)
same,AC50,[5],25.1 µM (active)
same,AC50,[6],25.1 µM (active)
same,"cell viability, % of control (lower = more cytotoxic)",[11],278%
same,viability (% of control),[12],61.6%
same,Potency,[7],inactive
same,outcome,[8],inactive
same,Potency,[14],inactive
same,Potency,[13],inactive
Cc1sc2c(c1C)C(c1ccc(Cl)cc1)=N[C@@H](CC(=O)OC(C)(C)C)c1nnc(C)n1-2,Potency,[9],0.0743 µM (active)
same,Potency,[10],10.5 µM (active)
same,"cell viability, % of control (lower = more cytotoxic)",[11],1.32%
same,viability (% of control),[12],2.41%
same,Potency,[7],inactive
same,outcome,[8],inactive
same,Potency,[14],1.48 µM (active)
same,Potency,[13],1.32 µM (active)
CO[C@@H](C(=O)N1Cc2[nH]nc(NC(=O)c3ccc(N4CCN(C)CC4)cc3)c2C1)c1ccccc1,Potency,[9],0.332 µM (active)
same,Potency,[10],23.5 µM (active)
